High-throughput results as filed in PubChem BioAssay.
Rows were chosen to be rich in hits. Some 7.3% of all compounds tested hit in one or more screens of this group.
KinaseGlo FLuc: Kinase-Glo luciferase inhibition (counter-screen) | 200,000 tested, 0.28% active | Potency, µM (top dose mostly 38.3 µM), for inactives: top-dose activity change, negative = inhibition, hits mostly inhibitors | Q27757 | AID 1379 | Kinase-Glo luciferase, ATP luminescence, 8 min; further: on the % scale 0 is the no-effect control and ±100 the full control effect; nearly all actives have a fitted effect of over 60% in size
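Luminescence was the read-out, taken after 8-minute incubation at ambient temperature. Luciferase turned over luciferin with 10 uM ATP in imidazole pH 7.2 buffer containing KCl, MgCl2, Tween 20 and BSA.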
ELG1 genotoxic: induces genotoxicity in HEK293T cells with luciferase-tagged ELG1; HEK293T ELG1-luciferase reporter, luminescence, 16 h; Potency, µM (titrated, usually from 46 µM), inactives show at the top dose activity change, positive = activation, usual class: activators; 330,000 tested, 1.3% active; AID 504466; further: % of control where 0% means no effect; nearly all actives have a fitted effect of over 60% in size
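16 hr compound incubation (37 °C, 5% CO2) of HEK293T cells carrying luciferase-tagged ELG1; luciferase then measured by ONE-Glo luminescence after 30 min at RT.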
SMN2 splice up: increases expression of the SMN2 splice variant. AID 1458. HEK293 SMN2-luciferase splicing reporter, luminescence, 30-36 h. 210,000 tested, 2.8% active. Potency, µM (series often up to 46.1 µM), for the others: top-dose activity change, positive = activation, usual class: activators; further: % of control where 0% means no effect; nearly all actives have a fitted effect of over 55% in size
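qHTS luciferase splicing reporter: luminescence rises when SMN2 exon 7 is included in transfected HEK293 cells. Compound exposure lasted 30-36 h at 37C, with 4.5 mM final sodium butyrate as control, followed by a ONE-Glo read.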
FLuc counter: counter-screen for miR-21 project: firefly luciferase inhibitors or activators; purified FLuc, Km substrates, luminescence inhibition; 360,000 tested, 6.9% active; P08659; Potency, µM (series often up to 57.5 µM), inactives show at the highest dose activity change, negative = inhibition, actives largely listed as inhibitors;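 further: plate controls were vehicle for no effect and reference inhibitor for full effect; nearly all actives have a fitted effect of over 55% in size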
Target sequence (P08659 whole entry, looked up): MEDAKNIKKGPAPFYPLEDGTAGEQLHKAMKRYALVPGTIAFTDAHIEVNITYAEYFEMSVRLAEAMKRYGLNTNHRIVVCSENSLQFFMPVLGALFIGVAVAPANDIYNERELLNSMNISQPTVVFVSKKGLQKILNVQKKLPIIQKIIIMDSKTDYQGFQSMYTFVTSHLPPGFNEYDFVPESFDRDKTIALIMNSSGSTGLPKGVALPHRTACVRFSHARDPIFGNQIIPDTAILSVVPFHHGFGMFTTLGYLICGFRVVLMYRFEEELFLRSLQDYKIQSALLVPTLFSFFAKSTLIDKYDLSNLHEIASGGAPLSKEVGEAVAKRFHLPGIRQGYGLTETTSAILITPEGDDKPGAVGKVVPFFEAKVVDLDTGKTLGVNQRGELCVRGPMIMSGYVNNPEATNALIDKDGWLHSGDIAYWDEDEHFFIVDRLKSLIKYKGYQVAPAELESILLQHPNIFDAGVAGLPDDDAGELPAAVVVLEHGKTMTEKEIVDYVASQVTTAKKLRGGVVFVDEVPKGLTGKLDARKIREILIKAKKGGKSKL
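Biochemical qHTS of compounds, final roughly 60 µM downward over six points, against 10 nM purified firefly luciferase using Km concentrations of substrates (10 uM D-luciferin, 10 uM ATP) in Tris acetate pH 7.5 buffer; luminescence output.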
Rab9 promoter act: activates the Rab9 promoter; Huh7 Rab9 promoter-luciferase reporter, luminescence, 24 h; Potency, µM (series often up to 9.22 µM), for inactives: at the highest dose activation, negative = inhibition, hits mostly activators; 320,000 tested, 2.8% active; AID 485297; further: % of control where 0% means no effect; nearly all actives have a fitted effect of over 60% in size
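Quantitative HTS format; Huh7 Rab9-luciferase reporter cells (1500/well) receive compound 2 h post-plating, incubate 24 h at 37 °C, then get luciferase reagent for 10 min before luminescence reading.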
NPC1 promoter act: activators of NPC1 promoter; Huh7 NPC1 promoter luciferase reporter, 24 h; Potency, µM (titrated, usually from 9.22 µM), for the others: top-dose activation, most hits filed as activators; 320,000 tested, 2.4% active; further: % of control where 0% means no effect; nearly all actives have a fitted effect of over 60% in size
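Quantitative HTS used a cell-based reporter: Huh7 cells stably bearing the NPC1 promoter upstream of luciferase were treated with compounds for 24 h, and promoter activation was read as luminescence.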
Active calls of the source: *; ? = inconclusive; . = not tested or not shown; [ ] = dose if it differs, or a comment. The call rests on the fitted dose curve; in most records, active means well fitted curve in the direction sought with a large enough effect; inconclusive means small, poorly fitted or top-dose-only effect, or another doubt; inactive means no such curve, though single readings can be large; an effect the other way counts as inactive or inconclusive. Potency means the concentration at half of the fitted maximal effect.

SMILES | KinaseGlo FLuc | ELG1 genotoxic | SMN2 splice up | FLuc counter | Rab9 promoter act | NPC1 promoter act
O=C(COc1cccc2ccccc12)N1c2ccccc2CCc2ccccc21 | 0% | -11% | -2% | 1% | 1% | -7%
O=C(c1ccccc1)n1c(=S)nc2ccccn21 | . | 0.33µM* | . | 0.43µM* | 3.5µM* | 1µM*
Cc1nccn1CC1CCC2C(C1=O)c1ccccc1N2C (stereo unspecified) | . | . | -1% | . | . | .
Cc1ccc(S(=O)(=O)c2cnc(SCC(=O)Nc3ccc4c(c3)OCCO4)[nH]c2=O)cc1Cl | . | . | . | 11µM* | . | .
CCCCCc1ccc(-c2ccc(Br)cc2)nc1 | . | . | -1% | 2.1µM* | . | .
CCCN1CNC(=S)N(c2ccc(C)cc2C)C1 | . | 0% | . | -3% | -4% | 1%
COc1cc(/C=C2\C(=O)NN(c3ccccc3)C2=O)cc([N+](=O)[O-])c1O | -5% | 7% | 3% | ? | 9% | -4%
COc1ccc(-c2cc(C(F)(F)F)nc(SCC(=O)NCc3ccc(Cl)cc3)n2)cc1 | . | . | -6% | -4% | . | .
COC(=O)c1cc(C(=O)Nc2nc3ccccc3[nH]2)cc([N+](=O)[O-])c1 | . | 0% | . | 4.8µM* | 4% | 17%
COc1ccc(C(CNC(=O)c2oc3ccc(Cl)cc3c2C)N2CCCCC2)cc1 (stereo unspecified) | . | 1% | 3% | 1% | -3% | -2%
CCNC(=O)Nc1nc2ccccc2s1 | -2% | ? | 14µM* | 24µM* | ? | 4µM*
COC(=O)c1[nH]c2c(c1C)C(=O)CC(c1cc(OC)ccc1OC)C2 (stereo unspecified) | -2% | 3% | -25% | -1% | -15% | -20%
CCn1c(NCc2ccc3c(c2)OCO3)nc2ccccc21 | -4% | 6% | 10% | ? | 4% | 17%
Cc1cc(C)[n+]2[nH]c(N)c(N=Nc3ccccc3)c2n1 | . | 0% | . | 15µM* | 7% | 9%
CCOC(=O)N1CCC(Nc2c(Nc3ccc(C)c(C)c3)c(=O)c2=O)CC1 | -2% | 1% | 5% | ? | 24% | 1%
CN(C)c1ccc(NC(=O)/C=C/c2ccccc2Cl)cc1 | 0% | ? | 20µM* | 1.2µM* | 2.5µM* | ?
O/N=C\c1ccc(-c2ccccc2)o1 | 1% | 15% | 13µM* | 13µM* | 24% | 22%
c1ccc(-c2ccc(SCc3cccnc3)nn2)nc1 | -6% | ? | ? | ? | ? | ?
O=C1OC2(O)C3C4C=CC(C4)C3C(=O)N2c2ccccc21 (stereo unspecified) | . | 0% | . | -2% | 4% | -3%
COc1cccc(C(=O)Nc2ccc(N(C)C)cc2)c1OC | -7% | ? | 11µM* | 5.4µM* | 1.4µM* | 2.8µM*
COc1cc2ccccc2cc1C(=O)Nc1ccc(O)cc1 | . | 10µM* | . | 1.1µM* | 2µM* | 1.4µM*
COCC(=O)Nc1cc(OC)cc(OC)c1 | 0% | -1% | -2% | 4% | 3% | 3%
Cc1cc(/C=C2/SC(=O)NC2=O)c(C)n1-c1ccc(N2CCOCC2)cc1 | 0% | -1% | -25% | -6% | -4% | 8%
COCC(=O)N1CCC2(CC1)CCN(C(=O)Nc1cccc(C#N)c1)CC2 | -3% | . | -3% | . | . | .
CC(C)c1cc(C(=O)Nc2cccnc2)no1 | ? | ? | 35µM* | -2%[2.3 µM] | 2.8µM* | 4µM*
SMILES | KinaseGlo FLuc | ELG1 genotoxic | SMN2 splice up | FLuc counter | Rab9 promoter act | NPC1 promoter act
CCOc1ccc(-n2nc3ccc(NC(=O)Cc4ccccc4)cc3n2)cc1 | . | . | -6% | 3% | . | .
COc1ccc(/C=N\NC(=O)c2ccccc2)cc1COc1ccccc1 | . | -10% | . | -20% | 0% | -8%
Cc1ccccc1NC(=O)n1ncc2cc(Cl)ccc21 | . | 5% | . | 21µM* | 14% | 10%
COc1ccc(C(=O)COC(=O)c2nn(C)cc2Cl)cc1 | . | ? | . | 17µM* | 22% | 24%
COc1ccc2nc(-c3ccccc3)cc(C(=O)OCC(=O)NC3CC3)c2c1 | . | 1% | . | 2% | -5% | 1%
CC(=O)Nc1ccc(NC(=O)c2oc3ccc4c(c3c2C)C(=O)CC(C)(C)O4)cc1 | . | . | . | 8.5µM* | . | .
